Reference: PubChem BioAssay AID1240 (Sanford-Burnham Center for Chemical Genomics, 2008)
The campaign covered roughly 50,000 compounds. About 800 (1.6%) showed an effect of 50% or more. The list comes from a sample in which strong results are over-represented; it also holds similar structures and randomly drawn compounds.

The compounds below were run against Bcl-2-like protein 10 (Homo sapiens) (UniProt Q9HD36) (assay: TR3 peptide-Bcl-B binding displacers, biochemical primary FP assay, phenotype converters (AID 1240;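 also: 0% = Bcl-B with tracer peptide and DMSO and 100% = tracer peptide lacking Bcl-B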)). Details: GST-Bcl-B / FITC-TR3 peptide fluorescence polarization; stronger effect = higher value; compound at 3.75 mg/L.
Sequence of Bcl-2-like protein 10 (Homo sapiens) (Q9HD36 whole entry, looked up): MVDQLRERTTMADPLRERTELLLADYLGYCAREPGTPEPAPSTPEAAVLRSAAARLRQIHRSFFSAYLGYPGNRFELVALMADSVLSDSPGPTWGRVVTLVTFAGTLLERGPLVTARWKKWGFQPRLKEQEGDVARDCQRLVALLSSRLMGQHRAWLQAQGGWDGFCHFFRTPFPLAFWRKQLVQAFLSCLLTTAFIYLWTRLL

| SMILES | displacement |
| --- | --- |
| O=C1NC(=Nc2ccc(Br)cc2)S/C1=C\c1ccc2c(c1)OCO2 | 68.8% |
| CCC1CCc2c(sc(NC(=O)C3CCCC3)c2C(N)=O)C1 (stereo not given) | -1.5% |
| COc1ccccc1NC(=O)CSc1ncn[nH]1 | 2.5% |
| O=C(Cn1cc(/C=C2\SC(=O)NC2=O)c2ccccc21)Nc1ccccc1 | -4.9% |
| N#C/C(=C\c1c[nH]c2ccccc12)C(=O)Nc1ccc(F)cc1 | 15.3% |
| CCOc1cc(OCC)cc(C(=O)Nc2ccc(-c3nc4ncccc4o3)cc2)c1 | 0.6% |
| CCC1=NN2C(=N)/C(=C/c3ccc(-c4ccc([N+](=O)[O-])cc4Br)o3)C(=O)N=C2S1 | 4% |
| CC(=O)n1cc(/C=C2\N=C(c3ccccc3F)OC2=O)c2ccccc21 | 7.6% |
| O=C(C1=C(O)C(=O)N(c2nncs2)C1c1ccc(Cl)cc1)c1cccs1 (stereo not given) | 125% |
| O=C(Cc1ccc([N+](=O)[O-])cc1)NCc1ccccn1 | 14.1% |
| N#C/C(=C/c1ccco1)c1nc(-c2cc3ccccc3oc2=O)cs1 | -1.2% |
| Cc1oc2c(CN(CC(C)C)CC(C)C)c(O)ccc2c(=O)c1-c1nc2ccccc2s1 | 12.7% |
| CCN(CC)c1ccc(NC(=O)c2cncc(Br)c2)cc1 | 84.2% |
| Cc1nc2ccccc2n1C(=O)c1ccco1 | -3.1% |
| CCC(C)NC(=O)C(=O)NCCc1ccccc1 (stereo not given) | 5.5% |
| C=CCN1C(=O)/C(=C\c2cn(Cc3ccc([N+](=O)[O-])cc3)c3ccccc23)C(=O)NC1=S | 87.4% |
| COc1ccc(/C=C2\C(=O)NN(c3ccc(Cl)c(Cl)c3)C2=O)cc1OC | -13.2% |
| Cc1cccc(N2C(=O)c3cccc4c(N5CCOCC5)ccc(c34)C2=O)c1 | 154% |
| COc1ccc(/C=C2\SC(=S)N(CCC(=O)Nc3ccccc3C)C2=O)cc1OC | 15.4% |
| OCCCc1nc2ccccc2n1Cc1ccccc1 | 2.4% |
| Cc1cc(C)cc(N2C(=O)NC(=O)/C(=C\c3cn(C)c4ccccc34)C2=O)c1 | 144% |
| CC(C)NC(=O)COc1ccc(C=C2C(=O)NC(=O)NC2=O)cc1 | 1.8% |
| O=c1c2c3c(sc2[nH]c(=S)n1-c1ccccc1)CCC3 | -2.5% |
| Cc1ccc(-c2ccccc2)n1-c1ccccc1C(=O)O | 86.8% |
| Cc1ccc(/C(O)=C2\C(=O)C(=O)N(c3nncs3)C2c2cccc(Cl)c2)cc1 (stereo not given) | 12.7% |

| SMILES | displacement |
| --- | --- |
| CC(=O)Oc1ccccc1/C=C1\C=C(c2ccc(Br)cc2)OC1=O | 12% |
| COc1ccc(NC(=O)C2=C(C)NC(=O)NC2c2cccc(OC)c2)cc1 (stereo not given) | -15.9% |
| CC(C)CN1C(=O)/C(=C/c2cccc3ccccc23)SC1=S | 8.3% |
| O=C1c2ccccc2C(=O)C12OC(c1ccc(Br)cc1)C1(C(=O)c3ccccc3C1=O)C2c1ccc(F)cc1 (stereo not given) | 2.6% |
| CCOc1ccc(N2C(=O)NC(=O)/C(=C\c3ccc(-c4ccccc4C(=O)O)o3)C2=O)cc1 | 14.1% |
| Cc1occc1C(=O)NC1CCCCCC1 | -13.4% |
| CS(=O)(=O)N(CC(=O)Nc1cccc(Br)c1)c1ccc(Oc2ccccc2)cc1 | 1.9% |
| Cn1c(CNc2ccccc2O)nc2ccccc21 | 0.7% |
| CCCOC(=O)c1c(NC(=O)c2c(-c3ccccc3)noc2C)sc2c1CCCCC2 | -7.2% |
| O=C(COc1ccc(Cl)cc1Br)Nc1ccc2c(c1)OCCO2 | 1.8% |
| COc1ccccc1-n1cnc2cc(NC(C)=O)ccc21 | 14.7% |
| CCC1=NN2C(=N)/C(=C/c3cccc(OCc4ccccc4F)c3)C(=O)N=C2S1 | 6.1% |
| O=c1/c(=C/c2ccc3c(c2)OCO3)sc2nc3ccccc3n12 | 69.3% |
| CCOC(=O)c1csc(NC(=O)c2ccc(C(=O)c3ccccc3)cc2)n1 | -24.4% |
| Cc1ccccc1NC(=O)C1CC(=O)N(c2ccccc2)C1 (stereo not given) | 6.2% |
| O=C1C=Cc2ccccc2/C1=N/Oc1ccc2noc3c2c1C(=O)c1ccccc1-3 | 25.9% |
| CCOC(=O)c1c(NC(=O)c2cc(OCC)c(OCC)c(OCC)c2)sc(C)c1C | -6.2% |
| Cc1cc(/C=C2/SC(=O)NC2=O)c(C)n1-c1cccc(Cl)c1 | 18.6% |
| COc1ccc(COCC(O)CN2CC(C)OC(C)C2)cc1OC (stereo not given) | 4% |
| S=C1NC(c2ccccc2)=NCN1c1ccccc1 | 1.8% |
| Cc1cc(/C=C2\C(=O)NC(=S)N(c3ccc(Br)cc3)C2=O)c(C)n1C | -2.4% |
| O=C(/C=C/Nc1ccccc1F)c1ccc(Br)cc1 | 85.6% |
| N#C/C(=C(/O)C(Cl)(Cl)Cl)c1nc2ccccc2[nH]1 | -5.5% |
| N#Cc1c(NC(=O)c2ccc(S(=O)(=O)c3ccccc3)cc2)sc2c1CCCC2 | 83.9% |
| COc1ccc(CN2CCN(C3CCN(Cc4ccccc4)CC3)CC2)cc1Br | -9.1% |
